Compound activity as filed in PubChem.
LRH-1 inv ag: suppresses constitutive activity of human LRH-1; O00482; HEK293T StAR-luciferase reporter, LRH-1 transfected, 24 h; inhibition, % at 3.6 µM; actives 0.13% (n = 360,000);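 active = inhibition above the mean inhibition of all tested compounds plus 3 SD, cut at about 73% in these data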;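 note: 0% = DMSO wells and 100% = reporter-only cells lacking LRH-1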
NR2F2 inh: inhibitors of human COUP-TFII (NR2F2) | HEK293T NGFI-A luciferase reporter, luminescence | inhibition, % at 8.6 µM | actives 0.7% (n = 370,000) | AID 686940;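 active = inhibition above a per-plate cutoff, mean inhibition of test wells between control levels plus 3 SD, cut at about 38% in these data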;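 note: cells cotransfected with COUP-TFII expression vector driving the NGFI-A reporter; 0% = median of COUP-TF2 test wells and 100% = reporter-only cells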
SRC1 inh: inhibitors of human steroid receptor coactivator 1 (SRC1); Q15788; HEK293 GAL4-SRC1 luciferase reporter, luminescence; inhibition, % at 3.6 µM; actives 0.12% (n = 360,000);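 active = inhibition above the campaign mean plus 3 SD, with each screening campaign given its own cutoff, cut at about 60% in these data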;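 note: 0% = DMSO treated cells and 100% = gossypol at 36 µM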
Target sequence (Q15788 whole entry, looked up, the tested form may be a part): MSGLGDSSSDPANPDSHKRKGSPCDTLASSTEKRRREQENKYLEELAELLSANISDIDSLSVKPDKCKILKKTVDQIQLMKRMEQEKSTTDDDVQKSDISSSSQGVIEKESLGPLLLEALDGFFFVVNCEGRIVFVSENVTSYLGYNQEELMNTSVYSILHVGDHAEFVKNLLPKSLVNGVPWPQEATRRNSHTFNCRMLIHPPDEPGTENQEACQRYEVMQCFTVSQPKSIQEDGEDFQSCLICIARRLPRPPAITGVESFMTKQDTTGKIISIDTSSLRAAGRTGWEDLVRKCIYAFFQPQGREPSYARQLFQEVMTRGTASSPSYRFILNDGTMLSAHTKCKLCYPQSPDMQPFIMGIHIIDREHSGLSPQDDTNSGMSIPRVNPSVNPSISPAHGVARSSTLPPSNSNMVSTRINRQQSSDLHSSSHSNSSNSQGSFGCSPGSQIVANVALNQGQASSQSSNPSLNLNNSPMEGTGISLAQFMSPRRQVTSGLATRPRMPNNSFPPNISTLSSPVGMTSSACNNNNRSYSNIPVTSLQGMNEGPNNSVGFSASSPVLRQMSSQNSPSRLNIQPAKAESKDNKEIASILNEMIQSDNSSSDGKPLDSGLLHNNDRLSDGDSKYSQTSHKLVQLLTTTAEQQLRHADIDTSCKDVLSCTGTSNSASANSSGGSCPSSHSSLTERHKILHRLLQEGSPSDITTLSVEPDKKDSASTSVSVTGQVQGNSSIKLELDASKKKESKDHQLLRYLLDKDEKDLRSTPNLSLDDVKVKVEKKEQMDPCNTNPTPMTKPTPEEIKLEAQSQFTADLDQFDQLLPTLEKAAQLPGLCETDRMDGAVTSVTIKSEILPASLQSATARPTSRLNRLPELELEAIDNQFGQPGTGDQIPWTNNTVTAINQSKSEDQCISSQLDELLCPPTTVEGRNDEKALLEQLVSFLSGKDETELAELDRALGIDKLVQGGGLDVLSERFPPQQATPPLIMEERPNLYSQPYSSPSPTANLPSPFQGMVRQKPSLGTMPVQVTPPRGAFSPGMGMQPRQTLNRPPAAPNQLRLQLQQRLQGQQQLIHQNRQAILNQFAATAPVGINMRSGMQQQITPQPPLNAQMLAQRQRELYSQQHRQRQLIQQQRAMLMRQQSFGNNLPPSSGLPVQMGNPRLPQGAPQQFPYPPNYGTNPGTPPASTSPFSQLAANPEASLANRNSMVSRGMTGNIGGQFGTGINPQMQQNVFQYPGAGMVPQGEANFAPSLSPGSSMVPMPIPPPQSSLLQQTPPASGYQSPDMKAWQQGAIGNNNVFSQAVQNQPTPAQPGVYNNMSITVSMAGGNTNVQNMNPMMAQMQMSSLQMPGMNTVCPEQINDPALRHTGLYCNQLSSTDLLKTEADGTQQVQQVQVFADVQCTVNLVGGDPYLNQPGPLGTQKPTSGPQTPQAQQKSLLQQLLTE
SRC3 inh: inhibits human SRC3 coactivator. Q9Y6Q9. HEK293 GAL4-SRC3 luciferase reporter, luminescence. inhibition, % at 3.6 µM. actives 0.17% (n = 360,000). AID 588352;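 active = inhibition above a per-campaign cutoff, the mean of all compounds plus 3 SD, cut at about 60% in these data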;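 note: 0% = DMSO-treated cells and 100% = gossypol-treated cells at 36 µM; higher means less SRC3-driven luciferase light from the GAL4 reporter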
GalR3 antagonist: blocks the human galanin receptor 3. actives 0.44% (n = 360,000). AID 651719. inhibition, % at 3 µM. O60755. HEK293 GalR3-CNG cAMP membrane potential fluorescence; galR3 body fused to GalR1 C-terminus;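 active = inhibition above the screen-wide average plus 3 SD, cut at about 13% in these data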;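 note: forskolin and galanin both at EC90 stimulate the cells; cAMP rise reported by CNG channel membrane potential dye signal; 0% = forskolin plus galanin with DMSO and 100% = forskolin alone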
SRC2 inh: inhibits human steroid receptor coactivator 2; inhibition, % at 9 µM; actives 0.17% (n = 370,000); HEK293 GAL4-SRC2 luciferase reporter, luminescence; Q15596;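 active = inhibition above the mean inhibition of all tested compounds plus 3 SD, set per campaign, cut at about 52% in these data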;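 note: 0% = DMSO treated cells and 100% = cells given Gossypol at 36 µM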
GalR3 conf: GalR3 (human) antagonism, confirmation; HEK293 GalR3 CNG cAMP biosensor, membrane potential fluorescence; galR3 fused to GalR1 carboxy tail; challenged with forskolin and galanin at EC90; inhibition, % at 3 µM; AID 652245; actives 59% (n = 1,600); shares compounds with GalR3 antagonist;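 active = inhibition above the primary screen's cutoff, the mean inhibition of all screened compounds plus 3 SD, cut at about 13% in these data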;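 note: 0% = forskolin plus galanin and 100% = forskolin alone with DMSO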
CNG parental: counter-screen for GalR3 antagonists: nonspecific agonists in parental HEK-CNG cells; activation, % at 3 µM; actives 10% (n = 1,600); AID 652268; HEK293-CNG parental cells, cAMP membrane potential fluorescence; normalised: DMSO wells 0%, forskolin wells 100%; shares compounds with GalR3 antagonist; in the data active = activation above about 1.3%
Active calls of the source: *; / = not tested or not shown. Sampled rows, rich in hits. Any-hit rate of the full collection: about 1.1%.

SMILES	LRH-1 inv ag	NR2F2 inh	SRC1 inh	SRC3 inh	GalR3 antagonist	SRC2 inh	others
C[C@]12CC[C@H](OC(=O)CCC(=O)O)CC1=CCC1C2CC[C@@]2(C)C1CC[C@@H]2OC(=O)CCC(=O)O (stereo partly drawn)	18.0	-5.3	5.6	0.8	-0.4	24.3
COC(=O)C1=C(c2ccc(-c3ccccc3)c(F)c2)C[C@@H]2CC[C@H]1N2C(=O)NCCOc1ccccc1	-2.4	8.9	1.9	24.3	-8.1	15.7
N#CC(C#N)=NNc1ccc(-n2ccc(C(F)(F)F)n2)cc1	30.4	9.7	32.1	44.6	73.8*	0.3	GalR3 conf=80.1*;CNG parental=0.9
NC(Cc1ccc(O)cc1)C(=O)NN=Cc1ccc(N(CCCl)CCCl)cc1 (stereo not drawn)	15.7	-25.1	-11.9	10.6	-0.7	-18.4
CC(C)[C@]12CC(=O)[C@H](C)[C@H]1C2	2.4	6.9	-2.1	-19.4	-1.7	13.3
COc1cc2cc(C(=O)N3CC(COS(C)(=O)=O)c4ccc(O)cc43)[nH]c2c(OC)c1OC (stereo not drawn)	65.0	/	89.6*	94.5*	/	/
Cc1cc(C)n(-c2ccc(NN=C(C#N)C#N)cc2)n1	10.8	-6.0	16.9	39.0	-0.2	16.6
COC(=O)C1CN(C#N)N(c2ccc(Cl)cc2)C12c1ccccc1-c1ccccc12 (stereo not drawn)	28.1	/	-26.9	72.6*	/	/
CCc1ccc2nc(N3CCC(C(=O)N4CCC5(CC4)OCCO5)CC3)sc2c1	-0.7	14.2	-20.8	-35.0	-3.7	7.5
OC12ONC(c3ccccn3)C1N1CCC2CC1 (stereo not drawn)	0.7	-9.7	-4.0	3.1	0.2	-47.9
O=C(Cc1cc(=O)oc2cc(O)ccc12)NN=Cc1ccc(N(CCCl)CCCl)cc1	12.4	-10.7	-8.4	-17.9	16.0*	7.8	GalR3 conf=31.1*;CNG parental=-0.7
COc1ccc2c(c1)[nH]c1c(C)nccc12	38.0	30.7	71.1*	72.6*	-3.5	48.3
C=C1C(=O)OC2CC(C)C3C=CC(=O)C3(C)C(O)C12 (stereo not drawn)	80.6*	/	35.7	42.4	/	/
O=C(O)C(Cc1cnc[nH]1)NS(=O)(=O)c1ccc(Br)cc1 (stereo not drawn)	15.7	-20.6	-35.0	-6.1	-8.5	25.3
CC(=O)O[C@H]1[C@H]2O[C@]23[C@@H]2CC[C@]4(O)C[C@@H](O)CC[C@]4(C)C2CC[C@]3(C)[C@H]1c1ccc(=O)oc1 (stereo partly drawn)	99.6*	/	86.2*	88.6*	/	/
C[C@H]1CCC/C=C/C2C[C@H](O)CC2[C@H](O)/C=C/C(=O)O1 (stereo partly drawn)	89.3*	/	20.6	66.9*	/	/
C[C@H]1[C@@H](OS(=O)(=O)O)C[C@@H]2C[C@H]([C@@H](O)c3cc(=O)[nH]c(=O)[nH]3)NC3=NC[C@H]1N32	99.5*	/	59.3	58.1	/	/
Cc1cccc(C)c1-n1nnnc1C(C1CC1)N1CCC2(CC1)C(=O)NCN2c1ccccc1 (stereo not drawn)	19.4	-1.8	10.8	7.3	-3.7	15.9
O=[N+]([O-])c1cc(-n2cnnn2)c(O)c([N+](=O)[O-])c1	9.2	3.1	-5.9	14.4	-3.1	-3.4
C[C@H]1CCC[C@@H](O)CCC/C=C/c2cc(O)cc(O)c2C(=O)O1	35.6	34.1	57.8	63.8*	-2.6	21.1
C1=C(c2ccccc2)CCNC1	-14.4	-21.9	8.0	23.0	2.6	6.2
Cc1cc([N+](=O)[O-])c2ccccc2[n+]1[O-]	57.9	/	62.6*	51.9	/	/
C=CCN(CC#CCO)Cc1ccc(OC)cc1OC	/	-7.0	/	/	/	15.1
O=C(Nc1ccccc1)c1cccn(Cc2ccccc2)c1=O	-43.0	8.4	-46.3	-20.8	-8.2	1.1
CCC1(CCC(C)C)C(=O)NC(=S)NC1=O	4.9	1.5	-11.1	-7.5	-6.2	-26.0
SMILES	LRH-1 inv ag	NR2F2 inh	SRC1 inh	SRC3 inh	GalR3 antagonist	SRC2 inh	others
CC(C)[C@H]1C(=O)O[C@H](C(C)C)C(=O)N(C)[C@@H](C(C)C)C(=O)O[C@H](C(C)C)C(=O)N(C)[C@@H](C(C)C)C(=O)O[C@H](C(C)C)C(=O)N1C	-14.6	/	37.1	70.0*	/	/
COC(=O)C1=C(c2ccc3ccccc3c2)C[C@@H]2CC[C@H]1N2C(=O)NCc1ccco1	-5.4	-2.4	12.1	-0.1	-2.6	7.6
COC(=O)C1=C(c2ccc(-c3ccccc3)c(F)c2)C[C@@H]2CC[C@H]1N2C(=O)N1CCC(O)CC1	17.6	25.1	16.1	8.5	-5.3	-16.6
O=C(NC(Cc1cnc[nH]1)C(=O)O)c1ccccc1 (stereo not drawn)	10.1	-10.7	5.2	15.7	12.6*	-12.7	GalR3 conf=7.7;CNG parental=0.3
CC[C@@]1(O)C(=O)OCc2c1cc1n(c2=O)Cc2cc3c(NC(=O)CN)cccc3nc2-1	46.2	-27.1	26.1	43.7	-9.9	6.7
CCC1(OC(=O)CN)C(=O)OCc2c1cc1n(c2=O)Cc2cc3ccccc3nc2-1 (stereo not drawn)	86.7*	/	26.8	69.4*	/	/
CCOC(=O)[C@]12Cc3c(cc(OC)c(OC)c3OC)[C@H]1N(C1CCCCC1)C(=O)c1ccccc12	47.5	59.9*	/	/	3.2	-4.8
O=C(O)c1cc2ccccc2n1C1CCN(Cc2ccccc2)CC1	/	-14.7	/	/	/	-5.8
C=C1C(=O)O[C@H]2C[C@@H](C)[C@@H]3C=CC(=O)[C@@]3(C)C[C@H]12	/	32.3	/	/	-5.0	72.3*
C=C1C(=O)O[C@@H]2C[C@@H](C)[C@@H]3C4OC4C(=O)[C@@]3(C)[C@@H](O)[C@H]12 (stereo partly drawn)	65.9	68.2*	-61.6	-13.1	0.1	77.5*
CC12CCC(O)CC1CCC1C2CCC2(C)C(C3=CC(=O)OC3)C(O)CC12O (stereo not drawn)	85.9*	50.8*	52.0	67.3*	12.4	2.4
CC[C@H](C)[C@@H]1OC(=O)[C@H](C(C)C)N(C)C(=O)[C@H](C(C)C)NC(=O)[C@@H](C)[C@@H](CCCC#CBr)OC(=O)[C@H](C(C)C)N(C)C(=O)C2CCCN2C1=O (stereo partly drawn)	/	25.0	/	/	/	/
CC=CC(C)=CC(C)C(=O)CC(O)CC1CC(=O)NC(=O)C1 (stereo not drawn)	40.6	39.4*	20.8	-0.4	-4.3	-13.0
